Records with an inconclusive call do not appear. The source made the active and inactive calls. The call rests on the fitted dose curve; in most records, active means well fitted inhibition curve with a large enough effect; inconclusive means small, poorly fitted or top-dose-only effect; inactive means flat fitted curve, though single readings scatter. Where a SMILES comes first, the peptide text is derived from it. [ ]: non-standard residue; d: D form. pGlu = O=C1CC[C@@H](C(=O)O)N1; Thz = O=C(O)[C@@H]1CSCN1
Key:
Test in all cases: qHTS profiling for inhibitors of Plasmodium falciparum proliferation (AID 504749); further: nearly all actives have a fitted effect of over 60% in size
Details in all cases: P. falciparum in erythrocytes, SYBR Green DNA, 72 h; series mostly up to 28.7 µM
CP250 = test system: CP250
Outline: (§1)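 SYBR Green fluorescence of parasite DNA, read after lysis and overnight dark incubation, measured growth over 72 h in erythrocyte culture at 0.3% parasitemia and 2.5% hematocrit. Data normalised to DMSO and 0.29 uM artemisinin, with plate-drift correction.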

CP252 = test system: CP252
Outline: as §1

CP256 = test system: CP256
Outline: as §1

CP260 = test system: CP260
Outline: as §1

CP262 = test system: CP262
Outline: as §1

CP265 = test system: CP265
Outline: as §1

CP266 = test system: CP266
Outline: as §1

CP268 = test system: CP268
Outline: as §1

CP269 = test system: CP269
Outline: as §1

CP286 = test system: CP286
Outline: as §1

Measured: Potency
Potency means the concentration at half of the fitted maximal effect.

CCCCCCCCCCCCCCCCCC(=O)O
inactive: all assays above

Cc1ccccc1CNc1ncnc2c1ncn2C1OC(CO)C(O)C1O (centres undefined)
inactive: all assays above

N=c1ccn2c(n1)O[C@H]1[C@H](O)[C@@H](CO)O[C@H]12
inactive: all assays above

CCCSc1ccc2nc(NC(=O)OC)[nH]c2c1
inactive: all assays above

COc1ccc(-c2cc(=S)ss2)cc1
inactive: all assays above

CCC1C(=O)OCC1Cc1cncn1C (centres undefined)
inactive: all assays above

Nc1cc(-c2ccncc2)c[nH]c1=O
inactive: all assays above

CCCCCCCCCCCC(=O)[O][Sn]([CH2]CCC)([CH2]CCC)[O]C(=O)CCCCCCCCCCC
active: CP260 10 µM
not listed: CP286
inactive: all other assays above

C=CCCCCCCCCC(=O)O
inactive: all assays above

O=C(Nc1ccc(C(=O)O)c(O)c1)c1ccccc1
inactive: all assays above

CCCCCCCCCCCCCCCC(=O)OC(C)C
inactive: all assays above

O=C(O)c1ccccc1Nc1cccc(C(F)(F)F)c1
inactive: all assays above

CC1(C)S[C@@H]2[C@H](NC(=O)[C@H](NC(=O)N3CCN(S(C)(=O)=O)C3=O)c3ccccc3)C(=O)N2[C@H]1C(=O)O
inactive: all assays above

Cc1ccc(O)c(-n2nc3ccccc3n2)c1
inactive: all assays above

C=C(Nc1ccc(OCC)cc1)Nc1ccc(OCC)cc1
inactive: all assays above

COc1ccc(/C=C/C(=O)Nc2ccccc2C(=O)O)cc1OC
inactive: all assays above

C=CCN1C(=O)C(CC(C)C)NC1=S (centres undefined)
inactive: all assays above

O=C(O)COc1ccc(C(=O)c2cccs2)c(Cl)c1Cl
inactive: all assays above

COc1cc(/C=C/C(=O)N2CCN(CC(=O)N3CCCC3)CC2)cc(OC)c1OC
inactive: all assays above

[O-][n+]1ccccc1SSc1cccc[n+]1[O-]
active: CP250 0.708 µM | CP252 1 µM | CP256 2 µM | CP260 0.708 µM | CP262 1.07 µM | CP265 1.26 µM | CP266 1.51 µM | CP268 0.849 µM | CP269 1.07 µM | CP286 0.891 µM

O=C1CC[C@@H](C(=O)N2CSC[C@H]2C(=O)O)N1 ([pGlu]-[Thz]-OH)
inactive: all assays above

O=C(O)[C@H](CC(=O)N1C[C@H]2CCCC[C@H]2C1)Cc1ccccc1
inactive: all assays above

CCOc1ccc2nc(S(N)(=O)=O)sc2c1
inactive: all assays above

CCCOC(=O)c1ccc(O)cc1
inactive: all assays above

O=C(OCc1ccccc1)c1ccccc1
active: CP260 3.16 µM
inactive: all other assays above

O=C(O)[C@H](O)[C@@H](O)[C@H](O)[C@H](O)CO
inactive: all assays above

O=C(/C=C/c1ccccc1)NCCO
inactive: all assays above

O=C(O)/C=C/C(O)c1ccc(Cl)cc1 (centres undefined)
inactive: all assays above

Cc1c(Nc2ncccc2C(=O)O)cccc1C(F)(F)F
inactive: all assays above

C=CC(N)CCC(=O)O (centres undefined)
inactive: all assays above

Nc1ccc(C(=O)O)c(O)c1
inactive: all assays above

CCCCCCOc1ccccc1C(N)=O
inactive: all assays above

Clc1ccccc1-c1nc(-c2ccncc2)no1
inactive: all assays above

COc1cc(/C=C/C(=O)CC(=O)/C=C/c2ccc(O)c(OC)c2)ccc1O
active: CP250 8.91 µM

CC1(C)C[C@@H]1C(=O)N/C(=C\CCCCSC[C@H](N)C(=O)O)C(=O)O
not listed: CP260
inactive: all other assays above

O=C(O)Cc1ccc(-c2ccccc2)cc1
inactive: all assays above

O=C(O)c1cc(O)c(O)c(O)c1
active: CP250 5.62 µM
not listed: CP260 | CP262
inactive: all other assays above

COc1cc2c3cc1Oc1cc(ccc1O)C[C@@H]1c4c(cc(OC)c(O)c4Oc4ccc(cc4)C[C@@H]3N(C)CC2)CC[N+]1(C)C
inactive: all assays above

Nc1ccc(O)c(C(=O)O)c1
not listed: CP266
inactive: all other assays above

C#C[C@]1(O)CC[C@H]2[C@@H]3CCc4cc(O)ccc4[C@H]3CC[C@@]21C
inactive: all assays above

CN(C)c1ccc(C(=C2C=CC(=[N+](C)C)C=C2)c2ccccc2)cc1
inactive: CP262
active: CP250 11.2 µM | CP252 12.6 µM | CP256 10 µM | CP260 7.08 µM | CP265 11.2 µM | CP266 12 µM | CP269 10.7 µM | CP286 2 µM

CN1[C@@H]2CC[C@H]1CC(OC(c1ccccc1)c1ccccc1)C2 (some centres undefined)
inactive: CP250 | CP260 | CP266
active: CP256 12.6 µM | CP286 11.2 µM

Nc1c(CC(=O)O)cccc1C(=O)c1ccc(Br)cc1
inactive: all assays above

O=C(CCN1CCN(CCO)CC1)N1c2ccccc2Sc2ccc(C(F)(F)F)cc21
active: CP256 11.2 µM | CP260 11.2 µM | CP265 3.98 µM | CP286 12.6 µM
inactive: CP268

CC1OC1P(=O)(O)O (centres undefined)
not listed: CP260
inactive: all other assays above

O=c1[nH]c2ccccc2n1CCCN1CCN(C(c2ccccc2)c2ccccc2)CC1
inactive: CP262

COc1cc(CNC(=O)CCCC/C=C/C(C)C)ccc1O
not listed: CP266
inactive: all other assays above

CC1(C)[C@@H](O)CC[C@]2(C)[C@H]3C(=O)C=C4[C@@H]5C[C@@](C)(C(=O)O)CC[C@]5(C)CC[C@@]4(C)[C@]3(C)CC[C@@H]12
not listed: CP266
inactive: all other assays above

Cc1nc2ccccc2n1Cc1ccc(Cl)cc1
inactive: CP250 | CP260 | CP268 | CP269 | CP286

O=C1CN(/N=C/c2ccc(-c3ccc([N+](=O)[O-])cc3)o2)C(=O)N1
not listed: CP262
inactive: all other assays above

CCCCCC[C@@H](O)C/C=C\CCCCCCCC(=O)O
not listed: CP266
inactive: all other assays above

CN1CCN(c2cc3c(nn2)Oc2ccccc2N3C)CC1
not listed: CP266
inactive: all other assays above

Oc1c(Br)cc(Br)c2cccnc12
not listed: CP262
inactive: all other assays above

Cc1[nH]cnc1CN1CCc2c(c3ccccc3n2C)C1=O
inactive: all assays above

CC(=O)[C@]1(O)Cc2c(O)c3c(c(O)c2[C@@H](O[C@H]2C[C@H](N)[C@H](O)[C@H](C)O2)C1)C(=O)c1c(O)cccc1C3=O
active: CP250 11.2 µM | CP260 3.55 µM | CP262 15.1 µM | CP268 12 µM | CP269 9.53 µM | CP286 2.24 µM

NC(=O)C(c1ccccc1)(c1ccccc1)[C@@H]1CCN(CCc2ccc3c(c2)CCO3)C1
inactive: CP250 | CP266 | CP269

CN1[C@@H]2CC[C@H]1CC(OC(=O)C(CO)c1ccccc1)C2 (some centres undefined)
not listed: CP256
inactive: all other assays above

CN1[C@@H](CC(=O)c2ccccc2)CCC[C@H]1C[C@H](O)c1ccccc1
inactive: CP250 | CP262 | CP266 | CP268 | CP269

c1ccc2sc(SN3CCOCC3)nc2c1
not listed: CP260
inactive: all other assays above

CC(N)C(=O)OC(C)(C)Cc1ccc(Cl)cc1 (centres undefined)
inactive: CP250 | CP256 | CP262 | CP266

CC(C(=O)O)c1ccc2c(c1)[nH]c1ccc(Cl)cc12 (centres undefined)
inactive: all assays above

COC(=O)C1=C(C)NC(C)=C(C(=O)OCC(C)C)C1c1ccccc1[N+](=O)[O-] (centres undefined)
active: CP256 10 µM | CP286 8.91 µM

Cc1ccc(C(=O)c2ccc(CC(=O)O)n2C)cc1
inactive: all assays above

CCCC(=O)OC[C@@H](OC(=O)CCC)[C@@H](OC(=O)CCC)[C@H](Cn1c2nc(=O)[nH]c(=O)c-2nc2cc(C)c(C)cc21)OC(=O)CCC
inactive: CP262 | CP266 | CP268 | CP269

Cc1cc(O)c2ccccc2c1O
not listed: CP250
inactive: all other assays above

CCOC(=O)c1ccccc1O
not listed: CP250
inactive: all other assays above

CCCCC[C@H](O)/C=C/[C@@H]1[C@@H](C/C=C\CCCC(=O)O)[C@@H](O)C[C@H]1O
inactive: all assays above

c1ccc2sc(SSc3nc4ccccc4s3)nc2c1
not listed: CP266
inactive: all other assays above

C[S+](CC[C@H](N)C(=O)O)C[C@H]1O[C@@H](n2cnc3c(N)ncnc32)[C@H](O)[C@@H]1O (some centres undefined)
inactive: CP252 | CP260 | CP262 | CP268 | CP269 | CP286
